# Screening data deposited in PubChem by National Center for Advancing Translational Sciences (NCATS).
# Most compounds without a hit are left out; they make up all but 17% or so of the library.
# TDP1 cell noCPT = qHTS for Inhibitors of human tyrosyl-DNA phosphodiesterase 1 (TDP1): qHTS in cells in absence of CPT; Potency, µM (highest dose often 46.2 µM), for inactives: top-dose activity change, negative = growth inhibition, hits mostly inhibitors; actives 15% (n = 420,000); AID 686978, 2013; DT40 Tdp1-/- hTDP1 cells, no CPT, ATP luminescence, 48 h; also: % is scaled to controls: 0 for no effect and ±100 for the full control effect; nearly all actives have a fitted effect of over 55% in size
#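 Cells were dispensed at 400 per well, compounds added by pin tool, plates incubated ≥48 hr at 37 °C, then CellTiter-Glo added for 30 min at room temperature before luminescence reading. Line: DT40 Tdp1-/- complemented with hTDP1; camptothecin omitted.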
# ClpP mod = qHTS Assay for Activators of ClpP; purified B. subtilis ClpP, FRET peptide cleavage, 20 min; Potency, µM (series often up to 57.5 µM), without a hit: top-dose activity change, negative = active; actives 1.9% (n = 340,000); active = well fitted falling curve with a large enough effect; inconclusive = small, poorly fitted or top-dose-only effect; inactive = no such curve, though single readings can be large or run the other way; also: the source files actives as falling curves though it sought activators and does not explain the sign; nearly all actives have a fitted effect of over 65% in size
#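 Buffer: 100 mM Tris/HCl pH8, 100 mM KCl, 0.05% low protease BSA, 2.5% glycerol, 0.01% Tween-20. ClpP 10 microg/mL final; 20 min RT; delta FRET normalized to ADEP and DMSO controls.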
# TDP1 inh = TDP1 (human) enzyme inhibition. recombinant TDP1, AlphaScreen DNA substrate cleavage. Potency, µM (series often up to 130 µM), for inactives: top-dose activity change, negative = inhibition, actives largely listed as inhibitors. actives 0.28% (n = 350,000). AID 485290; also: % is scaled to controls: 0 for no effect and ±100 for the full control effect; nearly all actives have a fitted effect of over 40% in size
# Target sequence (Q9NUW8 whole entry, looked up): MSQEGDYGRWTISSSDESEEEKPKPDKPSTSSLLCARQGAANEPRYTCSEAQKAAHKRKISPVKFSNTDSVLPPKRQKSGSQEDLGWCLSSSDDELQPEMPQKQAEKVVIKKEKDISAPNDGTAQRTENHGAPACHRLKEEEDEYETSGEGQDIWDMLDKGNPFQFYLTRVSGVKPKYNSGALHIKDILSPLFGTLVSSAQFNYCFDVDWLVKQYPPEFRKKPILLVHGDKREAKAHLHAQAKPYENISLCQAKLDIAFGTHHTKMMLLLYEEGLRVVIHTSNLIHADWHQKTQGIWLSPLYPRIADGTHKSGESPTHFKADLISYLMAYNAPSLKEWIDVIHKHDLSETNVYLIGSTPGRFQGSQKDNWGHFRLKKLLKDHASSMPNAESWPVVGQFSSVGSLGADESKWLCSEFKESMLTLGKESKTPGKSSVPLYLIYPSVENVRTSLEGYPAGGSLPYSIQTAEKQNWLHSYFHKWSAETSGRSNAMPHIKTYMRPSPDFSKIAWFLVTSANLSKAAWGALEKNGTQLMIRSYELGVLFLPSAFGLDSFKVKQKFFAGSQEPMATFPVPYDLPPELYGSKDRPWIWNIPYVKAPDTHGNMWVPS
#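 Recombinant human Tdp1 (E. coli-expressed, 1 nM final) preincubated with compounds 15 min at room temperature, then 5'-biotin/3'-phosphotyrosine-FITC DNA substrate (15 nM final) added for 5 min. AlphaScreen beads (10 ug/ml final) added 10 min; cleavage lowers signal.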
# DT40 TDP1 CPT = DT40-hTDP1 cell growth loss with CPT. chicken DT40 Tdp1-/-;hTDP1 cells + 20 nM CPT, ATP luminescence, 48 h. Potency, µM (series often up to 46.2 µM), without a hit: top-dose activity change, negative = growth inhibition, usual class: inhibitors. actives 12% (n = 420,000); also: % is scaled to controls: 0 for no effect and ±100 for the full control effect; nearly all actives have a fitted effect of over 55% in size
#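 Chicken DT40 Tdp1-/- cells stably complemented with human TDP1 were seeded at 400 cells/well in medium containing 20 nM camptothecin, exposed to pin-transferred compounds, and grown at 37 °C for at least 48 hr. Viability was read as ATP luminescence.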
# The depositor's hits bear a star; ? = inconclusive; nt = no result shown; [ ] = dose if it differs, or a comment. Unless noted, calls follow the shape of the dose curve; as a rule, active = well fitted curve in the direction sought with a large enough effect; inconclusive = small, poorly fitted or top-dose-only effect, or another doubt; inactive = no such curve, though single readings can be large; an effect the other way counts as inactive or inconclusive. Potency is read from the fitted curve at half-maximal effect.
SMILES,TDP1 cell noCPT,ClpP mod,TDP1 inh,DT40 TDP1 CPT
COc1ccc(/C=C/C(=O)N2CCN(c3ccccn3)CC2)c2ccccc12,26µM*,-6%,6%,?
CCOc1ccc(CNc2cc(C)nc3nc(-c4cccc(C)c4)nn23)cc1OC,18µM*,-2%,5%,?
CCCN(c1ccccc1C(=O)O)S(=O)(=O)c1ccc2c(c1)n(C)c(=O)n2C,-7%,-1%,nt,6%
O=C(Cc1nnc(-c2cc3ccccc3[nH]2)s1)Nc1cc(C(F)(F)F)ccc1Cl,nt,nt,0%,nt
O=C1[C@@H]2[C@H]3C(=CC[C@@H]2C(=O)N1Cc1ccccc1)C1(OCCCO1)[C@H]1O[C@@H]1[C@H]3O,nt,nt,3%[21 µM],nt
CCOC(=O)C1(C)CCN1C(=O)c1cncc(Br)c1 (centres undefined),-2%,0%,nt,-18%
O=C(O)c1ccc(N2C(=O)CC(N3CCN(c4cccc(C(F)(F)F)c4)CC3)C2=O)cc1 (centres undefined),-9%,nt,4%,-4%
Cc1ccc(NC(=O)[C@@H](NC(=O)c2cccc(S(=O)(=O)N3CCOCC3)c2)C(C)C)cc1C,12µM*,0%,0%,?
CC1=C(C(=O)OCCCBr)C(c2ccc3c(c2)OCO3)NC(=O)N1 (centres undefined),23µM*,?,6%,26µM*
CCOc1ccccc1NC(=O)Cn1nnc(C(=O)NCc2ccco2)c1N,0.023µM*,-3%,4%,0.0092µM*
O=C(NC(=S)Nc1ccc2c(c1)OCO2)c1ccccc1,0%,0%,0%,-3%
CCc1nc2ccc(C(=O)NCc3ccc4c(c3)OCO4)cn2c1N(C)Cc1cccs1,16µM*,-3%,nt,?
C=C(C1=CCN(S(=O)(=O)C(C)(C)C)[C@@H]1CCO)c1ccccc1,?,0%,nt,?
CN(C(=O)c1cccc(NC(=O)Cc2ccc(NC(=O)C3CCCN(C(=O)CCc4ccccc4)C3)cc2)c1)C1CCC1 (centres undefined),15µM*,0%,nt,?
Cc1ccc(S(=O)(=O)c2nc(-c3ccc(F)cc3)oc2SCC(=O)NC2CCCCC2)cc1,?,-6%,9%,-2%
Cc1onc(-c2ccccc2Cl)c1C(=O)N1CCCc2ccccc21,?,-3%,3%,?
O=C(CSc1nnc(-c2cccs2)n1Cc1ccccc1)NCc1ccc2c(c1)OCO2,?,-7%,8%,23µM*
NC(=O)C1CCN(C(=S)NCCc2ccccc2)CC1,-1%,-1%,-7%,5%
COc1ccc(N(CC(=O)Nc2ccc(OC)c(Cl)c2)S(=O)(=O)c2c(C)noc2C)cc1,21µM*,3%,3%,21µM*
O=C(c1cc(C(=O)N2CCOCC2)c2nc3ccccc3n2c1)c1ccccc1O,?,-1%,11%,?
Cc1cc(/C=N/NC(=O)C(=O)NCc2ccccn2)c(C)n1-c1cccc(Br)c1,?,nt,7%,?
N#CCCCn1c(=O)oc2ccccc21,-4%,nt,1%,-3%
O=C(C1COc2ccccc2O1)N(Cc1cccnc1)c1nc2ccc(F)cc2s1 (centres undefined),1%,1%,0%,-6%
CCc1c(C)[nH]c2ccccc2c1=O,21µM*,-10%,0%,?
O=[N+]([O-])c1ccc(O)c(/C=N/Nc2ccccn2)c1,1.5µM*,-4%,8%,1.3µM*
SMILES,TDP1 cell noCPT,ClpP mod,TDP1 inh,DT40 TDP1 CPT
Cn1c(N)c(C(=O)CSc2nnc(NC3CCCCC3)s2)c(=O)n(C)c1=O,?,nt,-21%,?
O=C(CCCOc1ccc(Br)cc1)Nc1ccc(S(=O)(=O)N2CCOCC2)cc1,16µM*,nt,nt,?
CC(=O)Nc1ccc(NC(=O)c2ccc(-c3ccnn3C)c3ccoc23)cc1,?,-6%,nt,?
COc1ccc(NC(=O)/C(C#N)=C\c2ccc(-c3cccc(C(=O)O)c3C)o2)cc1,4.6µM*,nt,nt,?
O=C(NCC(=O)N1CCN(S(=O)(=O)c2ccccc2C(F)(F)F)CC1)c1sc2ccccc2c1Cl,12µM*,4%,1%,?
CCc1ccc(C(=O)c2cn(CC(=O)Nc3cc(F)ccc3F)c3nc(C)ccc3c2=O)cc1,-1%,1%,-3%,-7%
CCOC(=O)Nc1ccc2c(COC(=O)CNS(=O)(=O)c3cccc(Br)c3)cc(=O)oc2c1,-23%,?,7%,5%
Cc1sc(NC(=O)CN2CCCC2)nc1-c1ccc2c(c1)CCN2C(=O)c1ccc(F)cc1,18µM*,nt,nt,?
COc1cccc(CC2(CO)CCCN(Cc3ccc(OC)c(C)c3OC)C2)c1 (centres undefined),16µM*,-2%,nt,18µM*
Cc1ccc(S(=O)(=O)c2nc(S(=O)(=O)c3ccccc3)sc2NCCCOC(C)C)cc1,12µM*,-27%,5%,?
Cn1cnc(S(=O)(=O)N2CCCCC2c2cc(C(=O)Nc3ccc(F)c(Cl)c3)no2)c1 (centres undefined),?,0%,nt,?
Cc1cc(C)n2nc(S(=O)(=O)NCCc3ccccc3)nc2n1,1%,-4%,-6%,-1%
Cc1ccc([N+](=O)[O-])cc1N=Nc1c(-c2ccc([N+](=O)[O-])cc2)[nH]n(C(N)=S)c1=O,2.9µM*,-1%,-2%,8.2µM*
O=CNc1cc(-c2cccc(F)c2)cn2c(-c3ccc(F)c(Cl)c3)cnc12,12µM*,?,nt,23µM*
O=[N+]([O-])c1c(NCCCO)cc(Sc2nc3ccccc3s2)c2nonc12,0.79µM*,-4%,6%,1.3µM*
CC1(Cc2cc(Cl)ccc2C(F)(F)F)C(=O)Nc2cc(C(F)(F)F)ccc21 (centres undefined),15µM*,1%,nt,23µM*
COc1ccc(-c2nc3ccccc3s2)cc1NC(=O)c1ccccc1OC,21µM*,?,0%,5.2µM*
CCN(CC)C(=O)c1[nH]cnc1C(=O)N[C@@H](C)C(=O)OCc1ccccc1,10µM*,-1%,5%,?
CCC(C)NS(=O)(=O)c1ccc(NC(=O)C2CCN(C(=O)c3ccco3)CC2)cc1 (centres undefined),?,nt,1%,?
COc1cc(Cl)c(CN2CCCC(CO)(Cc3cccc(Cl)c3)C2)cc1OC (centres undefined),?,1%,nt,18µM*
CC(=O)Nc1cc(C(=O)N2CC3(C)CC2CC(C)(C)C3)cc2ncn(CCc3ccccn3)c12 (centres undefined),23µM*,nt,nt,?
COc1cccc2sc(Nc3nnc(-c4ccccc4Cl)o3)nc12,1.5µM*,?,5%,1.6µM*
COc1cccc(CNC(=O)CCC2CCCN(C(=O)c3cc4ccccc4o3)C2)c1 (centres undefined),13µM*,nt,5%,?
COc1ccc(-c2c(-c3cc(OC)cc(OC)c3)n(C)c3ccc(-c4ccc(OC)cc4F)cc23)cc1,?,4%,2%,?
COc1cccc(-c2nc(SCC(=O)NC3CCCC3)c(-c3ccccc3)[nH]2)c1,?,32µM*,5%,?
O=C(c1cc(COc2cccc(C(F)(F)F)c2)on1)N1CCc2ccccc2C1,-19%,-3%,nt,?
